# From PubChem BioAssay (Tox21)
# Inconclusive results are not listed. Unmarked numbers belong to inactive results. Calls of active or inactive are those of the source. The call rests on the fitted dose curve; in most records, active means well fitted cell-killing curve with a large enough effect in the repeat runs; inconclusive means weak or mixed curves, or effect the other way; inactive means flat fitted curve, though single readings scatter.
# Assay: cAMP Responsive Elements (CRE) small molecule agonists, cell-based qHTS assay: qHTS cell viability counter screen (AID 2060914);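 further: viability read after 3 h of compound exposure; nearly all actives have a fitted effect of over 50% in size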
# Conditions: CRE-bla HEK293T viability, CellTiter-Glo luminescence, 5 h; series mostly up to 92.4 µM; activity change, negative = cytotoxicity: at the top concentration
# Text: National Center for Advancing Translational Sciences [NCATS]
# Division of Preclinical Innovation [DPI]
# U.S. Environmental Protection Agency [EPA]
# National Institutes of Environmental Health Sciences [NIEHS]
# National Toxicology Program [NTP]
# U.S. Food and Drug Administration [FDA]
# CREB (cyclic-AMP Responsive Element Binding Protein) is a cellular transcription factor. It binds to certain DNA sequences called cAMP Responsive Elements (CRE) and regulates the transcription of the genes. […] This cell line can be used to find agonists/antagonists of the cyclic AMP signaling pathway. The activation of the report gene under culture conditions can be detected by fluorescence intensity. This cell line has been used to screen the Tox21 10K compound library to identify agonists that induce oxidative stress. The cytotoxicity of the Tox21 compound library against the CRE-bla cell line was tested in parallel by measuring the cell viability using CellTiter-Glo assay (Promega, Madison, WI) in the same wells.
# Tox21 Assay Protocol Summary:
# CRE-bla Hek 293T cells were suspended in assay medium (DMEM containing 10% dialyzed FBS, 0.1 mM NEAA, 1 mM sodium pyruvate and 25 mM HEPES) and dispensed at 2,000 cells/5 uL /well into 1536-well black wall/clear bottom plates using a Multidrop Combi (ThermoFisher Scientific, Waltham, MA) dispenser. After the assay plates were incubated at 37 C/5% CO2 for 18 hrs, 23 nL of compounds dissolved in DMSO, positive controls or DMSO only was transferred to the assay plate by a pintool workstation (Kalypsys, San Diego, CA). After the plates were incubated at 37 C/5% CO2 for 3 hrs, 1 uL of LiveBLAzer B/G FRET substrate (Invitrogen, Carlsbad, CA) was added to each well using Bioraptr Flying Reagent Dispenser (FRD, Aurora Discovery, San Diego, CA). The plates were incubated at room temperature for 2 h, then fluorescence intensities were measured using an Envision plate reader (PerkinElmer, Shelton, CT) at Excitation 405nm, Emission 460nm and 530nm. The % activity was determined from the ratio of 460nm/530nm. For cell viability readout that measures cytotoxicity, 4 uL /well of CellTiter-Glo reagent was added into the assay plates using Bioraptr FRD. After 30 min incubation at room temperature, the luminescence intensity in the assay plates was measured using a ViewLux (PerkinElmer, Shelton, CT) plate reader.
# On the % scale 0 is the no-effect control and ±100 the full control effect; potency means the concentration at half of the fitted maximal effect.
SMILES,"activity change, negative = cytotoxicity",Potency
CC(C)=CCCC(C)CCOC(=O)C(C)C (stereo not given),16.1%,
CCCCC(CC)COC(=O)CCCCCCCCC(=O)OCC(CC)CCCC (stereo not given),9.57%,
NCCCC(N)(C(=O)O)C(F)F (stereo not given),5.8% [at 42.5 µM],
CN(C)CCCN1c2ccccc2CCc2ccc(Cl)cc21,,inactive
CC(=O)c1cc2ccccc2s1,6.91% [at 42.5 µM],
C#CCOC(=O)[C@@H](C)Oc1ccc(Oc2ncc(Cl)cc2F)cc1,-1.33%,
CC(C)(CO)COC(=O)C(C)(C)CO,,inactive
NC(=S)NC(N)=S,-0.674%,
CCCCc1ccc(Cl)cc1,-1.79%,
CC1=C(CC(=O)O)c2cc(F)ccc2/C1=C\c1ccc(S(C)(=O)=O)cc1,-6.31% [at 42.5 µM],
O=C(O)c1cccc(C(=O)O)c1C(=O)O,-2.74%,
CCC(C(=O)OCCOCCN(CC)CC)c1ccccc1 (stereo not given),-6.91% [at 42.5 µM],
N=C(N)c1ccc(OCCCCCOc2ccc(C(=N)N)cc2)cc1,,inactive
N=C1N=C(N)c2ccccc21,23.3%,
Cc1cc(N)no1,0.444%,
CCC(CO)(CO)COCC(CC)(CO)CO,7.03%,
CCCCNC(=O)NS(=O)(=O)c1ccc(C)cc1,,inactive
COc1cc2nc(N3CCN(C(=O)C4CCCO4)CC3)nc(N)c2cc1OC (stereo not given),-4.58% [at 42.5 µM],
FC(F)OC(Cl)C(F)(F)F (stereo not given),-11%,
CCCCC(CC)COC(=O)CCCCC(=O)OCC(CC)CCCC (stereo not given),,inactive

SMILES,"activity change, negative = cytotoxicity",Potency
CC(CC(=O)O)CC(C)(C)C (stereo not given),5.01%,
CCOc1ccccc1OCC1CNCCO1 (stereo not given),9.29% [at 42.5 µM],
O=C(O)Cn1cnnn1,2.16% [at 42.5 µM],
CCN(CCCCOC(=O)c1ccc(OC)c(OC)c1)C(C)Cc1ccc(OC)cc1 (stereo not given),5.4% [at 42.5 µM],
O=c1[nH]c2ccccc2c(=O)n1CCCl,4.9% [at 42.5 µM],
ICCc1ccccc1,-5.85%,
CC1CCC(C(C)CS)CC1S (stereo not given),0.454%,
O=C(O)/C=C/c1ccc(Cn2ccnc2)cc1,-0.242% [at 42.5 µM],
CSSc1ccoc1C,16.4%,
CS(=O)(=O)c1ccc([C@@H](O)[C@@H](CO)NC(=O)C(Cl)Cl)cc1,,inactive
CCCCCCC(=O)O,1.82%,
CCO[Si](CC)(OCC)OCC,-10.9%,
Cc1cc(C)c(C)cc1C,,inactive
O=C(O)c1ccc(CO)o1,1.34%,
CC(=O)/C(C)=C/C1C(C)=CCCC1(C)C (stereo not given),-0.381%,
C=C(C)C(=O)OCC(C)O (stereo not given),,inactive
CCCCCCCC/C=C\CCCCCCCCOCCO,,63.1 µM (active)
COC(=O)[C@H](Cc1ccccc1)NC(=O)[C@@H](N)CC(=O)O,,inactive
CO[C@@H]1[C@H](OC(=O)/C=C/C=C/C=C/C=C/C(=O)O)CC[C@]2(CO2)[C@H]1[C@@]1(C)O[C@@H]1CC=C(C)C,-1.18%,
CSc1nnc(C(C)(C)C)c(=O)[nH]1,-6.21%,
